Source: the supplement of paper PMC10338343
± gives the standard deviation.

Key:
[1] = system: MILI (PIWIL2) piRISC loaded with L1MC piRNA (26 nt); test: pre-steady-state target cleavage rate (min^-1); guide: L1MC piRNA 5'p-UAACUAAAUACUAUGCAAGCUGUAGG; higher = faster piRNA-guided slicing of the target;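 also: 1 nM active piRISC with 0.1 nM target library at 33 °C single turnover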
How it was run: (§1)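 Three pooled Cleave-'n-Seq trials supplied the data, with k3 capped at 0.0001 min^-1. In each, […] transcribed, DNA-blocked target RNA library and 1 nM active affinity-purified piRISC with one synthetic guide reacted in HEPES–potassium acetate buffer at 33 °C for 0–8 or 0–960 min, with or without 500 nM GTSF1 partner protein. Uncleaved targets were sequenced and normalised to depth and to weakly complementary targets. A burst-and-steady-state fit provided the pre-steady-state cleavage rate.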

[2] = system: EfPiwi piRISC loaded with L1MC piRNA (26 nt); test: pre-steady-state target cleavage rate (min^-1); auxiliary factor: 500 nM Ephydatia muelleri Gtsf1; guide: L1MC piRNA 5'p-UAACUAAAUACUAUGCAAGCUGUAGG; MIWI and MILI are mouse PIWI proteins and EfPiwi is from a freshwater sponge; tags in brackets are library labels; higher = faster piRNA-guided slicing of the target
How it was run: as §1

[3] = auxiliary factor: 500 nM mouse GTSF1
[4] = auxiliary factor: none (no GTSF1)

Sequence | pre-steady-state target cleavage rate [1, 3] | pre-steady-state target cleavage rate [1, 4] | pre-steady-state target cleavage rate [2]
UCCUCCUACCAGCUUGCAUAGUAUUUAGUUA | 0.275 ± 0.017 | 0.00841 ± 0.0025 | 0.0186 ± 0.0056
UCCUGGAACAUGCUUGCAUAGUAUUUAGUUA | 0.184 ± 0.011 | 0.00694 ± 0.0023 | 0.0178 ± 0.0057
UCCUGGAUCAGCUUGCAAAGUAUUUAGUUA | 0.151 ± 0.015 | 0.00946 ± 0.0023 | 0.0218 ± 0.0057
UCCUGGUAGAGCUUGCAAAGUAUUUAGUUA | 0.109 ± 0.0077 | 0.00935 ± 0.0029 | 0.0322 ± 0.0099
UCCUCCUACAGCUUGCAUAGUAUUUAAUUA | 0.11 ± 0.019 | 0.00326 ± 0.0027 | 0.00331 ± 0.003
UCCUGGAUGAGCUUGCAAAGUAUUUAGUUA | 0.0794 ± 0.011 | 0.00483 ± 0.0028 | 0.0322 ± 0.0094
UCCUGGAUCUGCUUGCAAAGUAUUUAGUUA | 0.0598 ± 0.013 | 0.0085 ± 0.0023 | 0.0405 ± 0.011
UCCUGGAUCAGCUUGCAUUGUAUUAAGUUA | 0.142 ± 0.016 | 0.00356 ± 0.0025 | 0.00314 ± 0.0017
UCCUGGUACUAGCUUGCAUAGUAUUUAGUUA | 0.068 ± 0.021 | 0.00943 ± 0.003 | 0.00885 ± 0.0038
UCCUGGAUCCGCUUGCAUAGUAUUUAGUUA | 0.297 ± 0.019 | 0.00868 ± 0.0026 | 0.146 ± 0.029
UCCUCCUACAGCUUGCAUAGUAGUUAGUUA | 0.192 ± 0.026 | 0.00325 ± 0.0032 | 0.00786 ± 0.0026
UCCUGGAUGUGCAAGCAUAGUAUUUAGUUA | 0.055 ± 0.012 | 0.00481 ± 0.0026 | 0.00427 ± 0.0022
UCCUGGAACAGCUUCAUAGUAUUUAGUUA | 0.252 ± 0.015 | 0.00361 ± 0.0026 | 0.0107 ± 0.0034
UCCUGGUACAGCUUGCAUAUUAUUUAGUUA | 0.0704 ± 0.01 | 0.00385 ± 0.0027 | 0.00464 ± 0.0037
UCCUCCUACAGCUUGCAUAGUAUUAUAGUUA | 0.258 ± 0.019 | 0.00434 ± 0.0022 | 0.00777 ± 0.0033
UCCUCCUACACUUGCAUAGUAUUUAGUUA | 0.248 ± 0.016 | 0.00564 ± 0.002 | 0.049 ± 0.015
UCCUGGAACAGCUUGCAUGUAUUUAGUUA | 0.083 ± 0.014 | 0.00308 ± 0.0027 | 0.00314 ± 0.0027
UCCUGCUACUGGUUGCAUAGUAUUUAGUUA | 0.251 ± 0.018 | 0.0113 ± 0.0029 | 0.0113 ± 0.0035
UCCUGGAUGACGUUGCAUAGUAUUUAGUUA | 0.176 ± 0.02 | 0.00683 ± 0.0027 | 0.00512 ± 0.0026
UCCUGGAACAGCUUGCUUUGUAUUUAGUUA | 0.182 ± 0.019 | 0.0038 ± 0.0025 | 0.00396 ± 0.0025
UCCUGGAAAAGCUUGCAUAGUAUUUAGUUA | 0.249 ± 0.019 | 0.00809 ± 0.0029 | 0.0119 ± 0.0039
UCCUGGAACAGCUUGCUAAGUAUUUAGUUA | 0.129 ± 0.015 | 0.00361 ± 0.0028 | 0.00374 ± 0.0032
UCCUGGAUGAGCUAGCAUAGUAUUUAGUAA | 0.168 ± 0.021 | 0.00735 ± 0.0023 | 0.00419 ± 0.0024
UCCUCCUACAGCAUGCAUACUAUUUAGUUA | 0.0758 ± 0.011 | 0.00328 ± 0.0022 | 0.00724 ± 0.0028
UCCUGGAUGAGUUGCAUAGUAUUUAGUUA | 0.108 ± 0.013 | 0.00501 ± 0.0019 | 0.00429 ± 0.002

Sequence | pre-steady-state target cleavage rate [1, 3] | pre-steady-state target cleavage rate [1, 4] | pre-steady-state target cleavage rate [2]
UCCUGGAUGAGCUUGCAUAGUAUUUAGUAA | 0.218 ± 0.019 | 0.00773 ± 0.0026 | 0.00367 ± 0.0022
UCCUGGAUGUCGUUCGCAUAGUAUUUAGUUA | 0.101 ± 0.013 | 0.00567 ± 0.0028 | 0.00486 ± 0.0031
UCCUGGAUCAGCUUGCAUAGUAUUUAGUUUA | 0.358 ± 0.025 | 0.00718 ± 0.0026 | 0.0394 ± 0.011
UCCUGGUACAGCUUGCAUAGUAAUUAGUUA | 0.317 ± 0.034 | 0.00595 ± 0.0029 | 0.00654 ± 0.0025
UCCUGGAUGAGCUUGCAUUGUAAUUAGUUA | 0.0683 ± 0.013 | 0.0035 ± 0.0031 | 0.00306 ± 0.0025
UCCUCCUUCAGCUUGCAUAGUAUUUUGUUA | 0.139 ± 0.021 | 0.00287 ± 0.002 | 0.00463 ± 0.0027
UCCUGGUACAGCUUGCAAUAGUAUUUAGUUA | 0.0322 ± 0.0093 | 0.00408 ± 0.0024 | 0.00587 ± 0.0028
UCCUGCUACAGCAUGCAUAGUAUUUUGUUA | 0.167 ± 0.029 | 0.00333 ± 0.0032 | 0.00422 ± 0.002
UCCUGGAUGAGCUUCAUAGUAUUUAGUUA | 0.0977 ± 0.012 | 0.00515 ± 0.002 | 0.00394 ± 0.0033
UCCUCCUACAGCCUUGCAUAGUAUUUAGUUA | 0.262 ± 0.019 | 0.0101 ± 0.0026 | 0.0222 ± 0.0079
UCCUCCUACAGCUUGCAUCGUAUUUAGUUA | 0.129 ± 0.013 | 0.00682 ± 0.0021 | 0.0492 ± 0.014
UCCUCCUACAGCUUGGUUAGUAUUUAGUAA | 0.204 ± 0.022 | 0.00554 ± 0.0017 | 0.00533 ± 0.0032
UCCUGGAUGAGCUUGCAUAGUGUUUAGUUA | 0.117 ± 0.016 | 0.00732 ± 0.0031 | 0.00987 ± 0.0028
UCCUGGUACAGCAUGCAAAGUAUUUAGUUA | 0.119 ± 0.014 | 0.0117 ± 0.0036 | 0.00646 ± 0.0023
UCCUGGAUGUCCUUGCAUAGUAUUAAGUUA | 0.116 ± 0.019 | 0.00289 ± 0.0026 | 0.00404 ± 0.0034
UCCUGGAACCGCUUGCAUAGUAUUUAGUUA | 0.265 ± 0.015 | 0.0108 ± 0.002 | 0.0172 ± 0.0054
UCCUGCAACAGCUUGCUUAGUAUUUAGUUA | 0.293 ± 0.016 | 0.00661 ± 0.0026 | 0.0143 ± 0.0036
UCCUGGAACUCCUUGCAUAGUAUUUAGUAA | 0.169 ± 0.02 | 0.00259 ± 0.0025 | 0.00371 ± 0.0017
UCCUGGAUCAGCUGCAUAGUAUUUAGUUA | 0.25 ± 0.015 | 0.00821 ± 0.0027 | 0.0152 ± 0.0053
UCCUGGUACAGCUUGCAUAGUAUUUAGUUC [g2:g24:cont:t1C] | 0.3 ± 0.016 | 0.0117 ± 0.0049 | 0.0096 ± 0.0039
UCCUGGAUGAGCUUGCAUAGUAUUUACGUUA | 0.189 ± 0.031 | 0.00682 ± 0.0032 | 0.00466 ± 0.0026
UCCUGGAACGAGCUUGCAUAGUAUUUAGUUA | 0.239 ± 0.024 | 0.00792 ± 0.0025 | 0.00926 ± 0.0022
UCCUCCUACAGCAUGGAUAGUAUUUAGUUA | 0.269 ± 0.014 | 0.00942 ± 0.0022 | 0.096 ± 0.023
UCCUGGAUCAGCUUGGAUAGUAAUUAGUUA | 0.167 ± 0.018 | 0.00352 ± 0.0023 | 0.00256 ± 0.0025
UCCUGCUACACCUUGCAUUGUAUUUAGUUA | 0.151 ± 0.014 | 0.0123 ± 0.004 | 0.00323 ± 0.0025
